PubChem BioAssay AID1851 (National Center for Advancing Translational Sciences (NCATS), 2009)
“And” between values parts separate entries of the source, which are not always exact repeats. Equal values may be shown once. The whole screen tested about 16,000 compounds, of which about 2,600 (16%) were called active. About 20% were inconclusive and are not listed. Calls follow the shape of the dose curve; as a rule, active = well fitted curve in the direction sought with a large enough effect; inconclusive = small, poorly fitted or top-dose-only effect, or effect the other way; inactive = no such curve, though single readings can be large or run the other way. Only a sample is shown. Square brackets hold non-standard residues; d marks the D form. Peptide text beside a SMILES is read from it.

These molecules were tested against Cytochrome P450 2D6 (Homo sapiens) (UniProt P10635) (assay: Cytochrome panel assay with activity outcomes). Details: recombinant CYP, pro-luciferin dealkylation, luminescence, p450-cyp2d6; series mostly up to 57.1 µM; activity, negative = inhibition: at the top concentration.
% is scaled to controls: 0 for no effect and ±100 for the full control effect.

Chain of Cytochrome P450 2D6 (Homo sapiens) (P10635 whole entry, looked up): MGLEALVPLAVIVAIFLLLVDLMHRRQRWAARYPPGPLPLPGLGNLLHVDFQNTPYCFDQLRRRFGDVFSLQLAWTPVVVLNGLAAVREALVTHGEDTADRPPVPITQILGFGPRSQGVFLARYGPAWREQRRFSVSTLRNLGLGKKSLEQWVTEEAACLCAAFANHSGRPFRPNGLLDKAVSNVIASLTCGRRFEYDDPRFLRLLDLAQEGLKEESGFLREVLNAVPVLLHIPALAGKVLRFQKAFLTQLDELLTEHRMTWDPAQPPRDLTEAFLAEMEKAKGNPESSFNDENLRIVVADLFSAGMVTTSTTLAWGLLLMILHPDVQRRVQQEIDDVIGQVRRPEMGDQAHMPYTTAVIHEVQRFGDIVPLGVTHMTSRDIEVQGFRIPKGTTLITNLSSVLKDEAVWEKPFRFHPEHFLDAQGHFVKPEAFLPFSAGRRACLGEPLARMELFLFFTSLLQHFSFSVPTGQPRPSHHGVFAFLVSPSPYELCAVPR

Structure (SMILES)	activity, negative = inhibition	AC50
N=C1CCC[C@@H]1C(=S)SCCC(N)=O	0.37% [at 11.4 µM] (inactive)	–
Nc1cc(S(=O)(=O)O)cc2ccc(S(=O)(=O)O)cc12	-8.48% [at 11.4 µM] (inactive)	–
Clc1ccc(CSc2nnc(-c3cccnc3)o2)cc1	–	14.1 µM (active)
CCNC(=S)NNC(=O)c1cccc(Br)c1	1.21% (inactive)	–
N=C(N)SCCCN	-11.8% [at 11.4 µM] (inactive)	–
CC1(C)[C@@H]2CC[C@]1(C)[C@@H](OC(=O)/C=C\c1ccccc1)C2	2.99% [at 11.4 µM] (inactive)	–
Brc1ccc(-c2nnc(-c3cccc(Br)c3)o2)cc1	16.4% (inactive)	–
CSCC[C@H](C=O)NC(=O)[C@H](CC(C)C)NC(=O)[C@H](CC(C)C)NC(C)=O (Ac-Leu-Leu-[dM]-aldehyde)	9.44% (inactive)	–
Cc1c(Cl)cnc(NC(=O)COC(=O)CCS(=O)(=O)c2ccccc2)c1Cl	-24.2% (inactive)	–
CCCC/C=C/C(NC(=O)c1cccs1)c1ccccc1 (stereo unspecified)	1.02% (inactive)	–
CCOc1cc(CNc2ccc(OC)cc2)cc(Br)c1OCC(=O)NC(C)(C)C	-20.5% (inactive)	–
CCOc1cc(C2CC(=O)c3c(ccc4ccccc34)N2)ccc1O (stereo unspecified)	-0.911% (inactive)	–
Cc1snc(SCC(=O)N/N=C(\N)COc2cccc(C(F)(F)F)c2)c1C#N	-10.3% (inactive)	–
O=C(c1cnccn1)N1CCC2(CCCN(Cc3nccs3)C2)CC1	–	7.94 µM (active)
CCNc1ncc2nc(-c3cccs3)c(=O)n(C)c2n1	6.42% (inactive)	–
Cc1cc2c(nc1C)CCCN2CC(O)CN1CCCc2nc(C)c(C)cc21	-7.07% [at 11.4 µM] (inactive)	–
N#Cc1ccc(Oc2nc(C(N)=O)cc(-c3ccccc3)n2)cc1	-4.01% (inactive)	–
COC(=O)c1sccc1NC(=O)CSc1ccccc1NS(=O)(=O)c1ccc(Cl)cc1	-0.426% (inactive)	–
N#CCCn1c(=O)c(-c2cccc(C#N)c2)nc2cnc(Oc3cccc(Cl)c3)nc21	-19.3% (inactive)	–
Cn1c(=O)c2c(nc(Cl)n2Cc2ccc(Cl)c(Cl)c2)n(C)c1=O	-24.9% (inactive)	–
CCCCOC(=O)CCc1c(C)[nH]c(=O)c(C#N)c1C	-6.68% (inactive)	–
CN(C)CCNc1ccccn1	-15.2% [at 11.4 µM] (inactive)	–
CCOC(=O)C1(N(CC)CC)Sc2cc(C)ccc2NC1=O (stereo unspecified)	-10.6% (inactive)	–
CC1(C)C(=O)C(c2ccccc2)=C2CN3C(=O)N(CCc4ccccc4)C(=O)C3(Cc3ccc(F)cc3)C=C21 (stereo unspecified)	3.53% (inactive)	–

Structure (SMILES)	activity, negative = inhibition	AC50
COc1ccccc1CNCc1cccs1	–	0.794 µM (active)
O=C(NC(=S)Nc1ccc(Oc2ccc(Cl)cc2)cc1)c1ccccc1	-13.6% (inactive)	–
COc1ccccc1-c1cncnc1NCc1ccccc1	–	15.8 µM (active)
Nc1nonc1-c1noc(CCCN2C(=O)c3ccccc3C2=O)n1	-6.39% (inactive)	–
CCOC(=O)C(NC(C)=O)C(OC(C)=O)c1cccc(N(CCO)CCO)c1 (stereo unspecified)	-0.0705% (inactive)	–
NC(=NC1C2CC3CC(C2)CC1C3)Nc1ccc(I)cc1 (stereo unspecified)	–	0.0398 µM (active)
COc1ccc(NC(=O)N2CCCC3(CCN(S(C)(=O)=O)CC3)C2)cc1	-0.845% (inactive)	–
CCCC(=O)N1CCN(c2ccc(NC(=O)c3sc4ccccc4c3Cl)cc2)CC1	19.9% (inactive)	–
CO[C@H]1COC(=O)[C@@H](C)COC(=O)[C@@H](Cc2ccccc2)NC(=O)C/C=C\[C@H]1C	0.386% [at 11.4 µM] (inactive)	–
O[C@@](CCN1CCCCC1)(c1ccccc1)C1CCCCC1	–	5.01 µM (active) and 1.26 µM (active)
Cc1ncc2c(c1O)COP(=O)(O)OC2	–	1 µM (active)
COC(=O)COc1cccc(NC(=O)c2ccc(C)cc2)c1	-15.9% (inactive)	–
COc1cccc([C@H](O)Cn2cc(-c3cccc(CON=C(C)C)c3)nn2)c1	-1.23% [at 11.4 µM] (inactive)	–
C=CCNC(=S)NNc1ncnc2sc3c(c12)CC(C)(C)OC3	-2.64% (inactive)	–
CCCNC1CCS(=O)(=O)C1 (stereo unspecified)	-3.84% (inactive)	–
Cc1noc(C)c1C(=O)N1CCC[C@@]2(CCN(c3ccccc3)C2)C1	-15% (inactive)	–
CCOCCCNC(=O)C1CCN(S(=O)(=O)N2CC(C)CC(C)C2)CC1 (stereo unspecified)	-0.643% (inactive)	–
COc1ccc(C2C3=C(CC(C)(C)CC3=O)Oc3ncn(CC(C)C)c(=N)c32)cc1 (stereo unspecified)	–	1 µM (active)
CN(C)CCNCCN	8.7% [at 11.4 µM] (inactive)	–
Cc1sc2c(c1C)c(=O)n(-c1ccccc1)c1nnc(C)n21	-7.69% (inactive)	–
Cc1cc(-c2cc(-c3ccc(Cl)cc3)nc(N)c2C#N)co1	-12.3% (inactive)	–
c1cncc(CNc2ncn[nH]2)c1	5.73% [at 11.4 µM] (inactive)	–
O=C(/C=C/c1ccccc1)N1CCN(Cc2nc3ccccc3c(=O)[nH]2)CC1	-21.2% (inactive)	–
NS(=O)(=O)c1cc(Br)c(N=Nc2ccc(O)c3ncccc23)c(Br)c1	-4.11% [at 11.4 µM] (inactive)	–

Structure (SMILES)	activity, negative = inhibition	AC50
CCCCn1cnc2c(cnn2-c2ccc(F)cc2)c1=O	-12.2% (inactive)	–
CC(=O)SCC[N+](C)(C)C	-1.14% (inactive)	–
CC[n+]1c(P(=O)([O-])c2ccccc2)[nH]c2ccccc21	-7.96% (inactive)	–
Cc1nc2nc(-c3ccc(Cl)cc3)nn2c(C)c1Cl	-3.06% (inactive)	–
CNc1ccnc(-c2ccccc2C)n1	-4.81% (inactive)	–
COc1ccccc1CN1CCCC2(CCN(C(C)=O)CC2)C1	–	3.16 µM (active)
C[C@@H]1CCCN(CP(=O)(c2ccccc2)c2ccccc2)C1	6.3% [at 11.4 µM] (inactive)	–
O=C(O)c1cccc(CN2CCCCC2)c1	–	1 µM (active)
CCCCNc1ccc(C(=O)OCCOCCOCCOCCOCCOCCOCCOCCOCCOC)cc1	-0.114% [at 25.6 µM] (inactive)	–
COc1ccc(-c2nnn(CC(=O)N(CC(=O)NCCC(C)C)Cc3cccs3)n2)cc1OC	–	11.2 µM (active)
NCc1ccccc1CC(=O)N[C@@H]1C(=O)N2C(C(=O)O)=C(CSc3nnnn3CC(=O)O)CS[C@@H]12	5.45% [at 25.6 µM] (inactive)	–
Cc1ccc2c(c1)N(CCC(=O)NCCN1CCOCC1)C(=O)CO2	-18.8% (inactive)	–
CC(=O)N1CCN(C(=O)CC2OC(=O)c3ccccc32)CC1 (stereo unspecified)	-24.1% (inactive)	–
CC1(C)Oc2ccc(C#N)cc2[C@H](N2CCCC2=O)[C@H]1O	3.54% (inactive)	–
O=C(NCc1ccccc1)c1ccc2c(c1)C(=O)N(CC1CCCO1)C2=O (stereo unspecified)	-2.23% (inactive)	–
Cc1c(NC(=O)CSc2nnnn2C)c(=O)n(-c2ccccc2)n1C	3.7% (inactive)	–
Cc1ccccc1-n1c(=O)cc(N2CC(C)OC(C)C2)[nH]c1=O (stereo unspecified)	-2.9% (inactive)	–
c1ccc2c(-c3c[nH]c4ccccc34)c3ccccc3nc2c1	–	10 µM (active)
CC(C)[C@@H]1[C@H]2CC[C@H](C2)[C@H]1N	3.78% (inactive)	–
O=C1CSc2ccc(C(=O)NCCC3=CCCCC3)cc2N1	-6.63% (inactive)	–
Nc1ccc(-c2ccc(Nc3cc(S(=O)(=O)O)c(N)c4c3C(=O)c3ccccc3C4=O)cc2)c(S(=O)(=O)O)c1	6.34% [at 11.4 µM] (inactive)	–
Oc1cc2c(c(Cl)c1O)CCNC[C@H]2c1ccccc1	–	10 µM (active)
CC(=O)c1c(N2CCC(C(N)=O)CC2)nc(=S)n(-c2ccccc2)c1C	17.6% (inactive)	–
COc1ccc(NC(=O)NCCCN2CCCCC2C)cc1 (stereo unspecified)	–	1.58 µM (active)

Structure (SMILES)	activity, negative = inhibition	AC50
CC(=O)NC1(c2ccc(F)cc2)CCN(C(=O)Nc2ccc(F)cc2F)CC1	–	inactive
CCN(CC)S(=O)(=O)c1ccc(C(=O)Nc2ncn(Cc3ccccc3)n2)cc1	-4.78% (inactive)	–
Cc1cc(C)cc(-n2nnnc2SCC(=O)Nc2nc(-c3ccc(Cl)cc3)cs2)c1	-11.9% (inactive)	–
N=C(N)[C@H](N=Nc1ccccc1)C(N)=O	4.09% [at 11.4 µM] (inactive)	–
COc1ccc(C[C@@H]2C(=O)N[C@H](C)C(=O)N(C)[C@@H]3Cc4ccc(cc4)Oc4cc(ccc4O)C[C@H](C(=O)N[C@@H](C)C(=O)N[C@H](C)C(=O)N2C)N(C)C3=O)cc1	-5.02% [at 11.4 µM] (inactive)	–
CCOc1ccc(N2C(=O)CN=C2Nc2ccccc2F)cc1	-7.99% (inactive)	–
Cc1ccc(OCC(=O)NNC(=O)c2cccnc2)cc1	27.2% (inactive)	–
COc1ccc2[nH]cc(CCNc3ccnc(-c4cccnc4)n3)c2c1	–	1.26 µM (active)
O=C1COc2ccc(OCc3ccc(F)cc3)cc21	-20.1% (inactive)	–
CCS(=O)(=O)c1ccc2c(c1)N(S(C)(=O)=O)CC(C(=O)NCCOC)O2 (stereo unspecified)	-11.3% (inactive)	–
O=C(O)CC(c1cccc2ccccc12)n1cccc1 (stereo unspecified)	29.7% (inactive)	–
O=S(=O)(c1ccc(Br)cc1)N1CCN(S(=O)(=O)c2ccc(Br)cc2)CC1	-1.87% [at 11.4 µM] (inactive)	–
Cc1cc2ccccc2c(=O)n1CC(=O)NCC(=O)N1CCCC1	4.07% (inactive)	–
COc1cc(OC)cc(C(=O)NC(=S)Nc2ccc(Cl)c(C(=O)O)c2)c1	-13.6% (inactive)	–
COc1ccc(OC)c(-c2cc(C(=O)O)c3cc4ccccc4cc3n2)c1	–	3.98 µM (active)
CC1CCN(CCOc2cc(Cl)ccc2Cl)CC1	–	0.447 µM (active)
COCC(=O)N/N=C/c1ccc(Sc2nc3ccccc3s2)o1	-14.8% (inactive)	–
CN(C)Cc1cc(Cl)c(O)c(CN(C)C)c1	-14% [at 11.4 µM] (inactive)	–
COc1ccc2oc(=O)c(NC(=O)C3CCCCC3)cc2c1	21.2% (inactive)	–
CC1=CC(C)(C)N(C)C(=O)N1c1ccc(Cl)cc1	-5.24% (inactive)	–
COc1ccc2cc(CCC(C)=O)ccc2c1	-4.42% [at 25.6 µM] (inactive)	–
CC[C@H]1C2=C3C(CC[C@H]4C(OCc5ccc(F)cc5C(F)(F)F)OC[C@](C)([C@@H]34)N(C(=O)OC(C)(C)C)C2)C(COC)C1COC (stereo partly specified)	2.49% (inactive)	–
CS(=O)(=O)N1CCC2(CCN(Cc3nccs3)CC2)CC1	7.26% (inactive)	–
CO[C@H]1COC(=O)[C@@H](Cc2ccccc2)NC(=O)[C@@H](C)COC(=O)C/C=C\[C@@H]1C	2.58% [at 11.4 µM] (inactive)	–
